What all share (test): NCI-60 one-dose screen, 48 h (100 = growth as untreated, 0 = no growth, -100 = all killed)
Experiment [1] has as its system HCT-15 colon. The following applies: 10 µM unless noted.
Experiment [2] deals with HT29 colon. The following applies: 10 µM unless noted.
For experiment [3], the system named is SNB-75 CNS. The note with it: 10 µM unless noted.
Experiment [4] deals with U251 CNS. The note with it: 10 µM unless noted.
The subject of experiment [5] is PC-3 prostate. The note with it: 10 µM unless noted.
The subject of experiment [6] is SK-MEL-5 melanoma. The note with it: 10 µM unless noted.
The subject of experiment [7] is UACC-62 melanoma. The note with it: 10 µM unless noted.
Experiment [8] deals with LOX IMVI melanoma. The following applies: 10 µM.
Experiment [9] deals with SK-MEL-28 melanoma. The following applies: 10 µM unless noted.
In experiment [10] the test system is SK-MEL-2 melanoma. The following applies: 10 µM unless noted.
Experiment [11] has as its system EKVX NSCLC. The note with it: 10 µM unless noted.
Experiment [12] relates to UO-31 renal. The note with it: 10 µM unless noted.
Experiment [13] deals with TK-10 renal. The following applies: 10 µM unless noted.
The test system of experiment [14] is ACHN renal. The following applies: 10 µM unless noted.
Experiment [15] has as its system CAKI-1 renal. The following applies: 10 µM unless noted.
Experiment [16] deals with A498 renal. The following applies: 10 µM unless noted.
Experiment [17] concerns CCRF-CEM leukemia. The following applies: 10 µM unless noted.
The test system of experiment [18] is MOLT-4 leukemia. The note with it: 10 µM unless noted.

About 83,000 compounds went through this panel and 20% of them were active in at least one assay; those are over-represented in the sample as a whole.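 Treatment: one concentration, 48 hours, 96-well format. Scoring: percent growth, with anything below 10 considered active.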 Unmarked numbers belong to inactive results. Activity calls are given as the source filed them.

Take `CCCSc1nc(NCCc2c[nH]c3ccccc23)c(C#N)c(-c2ccccc2)n1`: the growth in experiment [1] is 27.3%; in experiment [2], 30.3%; in experiment [3] it was 87.7%; in experiment [4], 44.6%; in experiment [5], 35%; in experiment [6] it was 41.6%. Moreover, the growth in experiment [7] was 76.3%; in experiment [8], 53.3%; in experiment [9], 97.4%; in experiment [10], 75%; in experiment [11], 35.7%; in experiment [12], 64.5%. Besides, the growth in [13] is 107%; in [14], 78.2%; in experiment [15], 57.1%; in experiment [16], 82.5%; in [17], 40.4%; in [18], 44.7%.
As to `Cc1cccc(NC(=O)[C@]23CCC(C)(C)CC2C2=CCC4[C@@]5(C)C[C@@H](O)[C@H](O)[C@@](C)(CO)C5CC[C@@]4(C)[C@]2(C)CC3)c1` (stereo partly drawn), the growth is -5.5% (active) in experiment [1]; -56.1% (active) in experiment [2]; 43.7% in experiment [3]; 27.8% in experiment [4]; 13.3% in experiment [5]; -90.7% (active) in [6]. The growth in [7] is 20.3%; in experiment [8] it was -75.2% (active); in experiment [9] it was 32.5%; in [10], 32.2%; in experiment [11], 11.5%; in experiment [12] it was 14.3%. Besides, the growth in experiment [13] was 52.9%; in [14], 1.52% (active); in [15], 22.8%; in experiment [16], -11.3% (active); in experiment [17], 15.8%; in [18] it was 5.2% (active).
Regarding `Cc1ccc(NC(=O)[C@]23CCC(C)(C)CC2C2=CCC4[C@@]5(C)C[C@@H](O)[C@H](O)[C@@](C)(CO)C5CC[C@@]4(C)[C@]2(C)CC3)cc1` (stereo partly drawn), the growth is 11.7% in [1]; -50% (active) in experiment [2]; 74.4% in experiment [3]; 26.8% in experiment [4]; 5.82% (active) in [5]; -83.2% (active) in experiment [6]. Besides, the growth in experiment [7] was 34.3%; in experiment [8], -6.45% (active); in [9] it was 47.9%; in [10], 34.1%; in [11] it was 24.4%; in experiment [12] it was 25.4%. Also, the growth is 48% in experiment [13]; 23.7% in experiment [14]; 29.2% in experiment [15]; -1.05% (active) in experiment [16]; -1.64% (active) in [17]; 0.258% (active) in experiment [18].
As to `Cc1cc(=O)oc2cc(OCCCCOc3ccc(/C=C/C(=O)Nc4ccccc4N)cc3)ccc12`, the growth was 75.8% in [1]; 91.4% in experiment [2]; 67% in [3]; 60.2% in experiment [4]; 61% in [5]; -66.1% (active) in experiment [6]. In addition, the growth in [7] was 69.2%; in [8] it was 0.965% (active); in [9], 81.2%; in experiment [10] it was 111%; in experiment [11], 60.3%; in experiment [12], 23.3%. The growth in experiment [13] is 112%; in [14] it was 68.2%; in experiment [15], 59.8%; in experiment [16] it was 84.1%; in experiment [17] it was 10.9%; in experiment [18], 27.8%.
In the case of `COc1ccc(C(SCCNCc2cc(N(C)C)ccn2)(c2ccccc2)c2ccccc2)cc1`, the growth in experiment [1] was -19.5% (active); in experiment [2] it was -60.2% (active); in experiment [3] it was -0.256% (active); in experiment [4], -33.9% (active); in experiment [5], 2.15% (active); in [6] it was -100% (active). The growth was -3.86% (active) in experiment [7]; -98.9% (active) in experiment [8]; -65.3% (active) in experiment [9]; -34.9% (active) in experiment [10]; 9.49% (active) in experiment [11]; 15.4% in experiment [12]. The growth in experiment [13] is 24.5%; in experiment [14], 20.3%; in [15], 11.3%; in [16], 4.54% (active); in experiment [17], 4.47% (active); in experiment [18], 9.51% (active).
On to `CC1(C)CC[C@]2(C(=O)Nc3ccc(F)cc3)CC[C@]3(C)C(=CCC4[C@@]5(C)C[C@@H](O)[C@H](O)[C@@](C)(CO)C5CC[C@]43C)C2C1` (stereo partly drawn), for which the growth is 24.1% in [1]; 5.61% (active) in experiment [2]; 81.7% in experiment [3]; 38.3% in [4]; 11.2% in experiment [5]; -47.6% (active) in experiment [6]. Besides, the growth was 35% in experiment [7]; 26.5% in experiment [8]; 52.9% in experiment [9]; 45.9% in experiment [10]; 32.3% in [11]; 29.8% in experiment [12]. Moreover, the growth in experiment [13] was 58.6%; in experiment [14], 31.3%; in [15], 42.7%; in experiment [16] it was 29.8%; in experiment [17] it was 18.2%; in experiment [18] it was 5% (active).
For the compound `CC(C)CSc1nc(NCCc2c[nH]c3ccccc23)c(C#N)c(-c2ccc(Cl)cc2)n1`, the growth is 29.8% in experiment [1]; 15.1% in experiment [2]; 77.3% in experiment [3]; 23.8% in experiment [4]; 23.1% in experiment [5]; 30% in experiment [6]. The growth in [7] is 74.1%; in experiment [8], 22.5%; in experiment [9], 72.1%; in experiment [10] it was 90.1%; in experiment [11] it was 46.1%; in [12], 65.1%. Also, the growth in [13] is 108%; in experiment [14] it was 67.4%; in [16] it was 113%; in experiment [17], 20.6%; in experiment [18], 20.8%.
As for `CCCCCCCCOc1cccc(S(=O)(=O)Nc2ccc(C)cc2C(=O)O)c1`, the growth in experiment [1] is 92.4%; in [2], 110%; in experiment [3], 94.9%; in [4] it was 91.5%; in experiment [5] it was 88.2%; in [6], 89.1%. Further, the growth is 85.4% in experiment [7]; 101% in experiment [8]; 106% in experiment [9]; 89.7% in experiment [10]; 92.8% in [11]; 85.9% in experiment [12]. Also, the growth was 102% in [13]; 98.1% in experiment [14]; 85.8% in experiment [15]; 107% in experiment [16]; 72.5% in [17]; 90.5% in experiment [18].
